Some of the results follow. Records with an inconclusive call do not appear. Active and inactive are the calls of the source. Calls follow the shape of the dose curve; as a rule, active = well fitted curve in the direction sought with a large enough effect; inconclusive = small, poorly fitted or top-dose-only effect, or another doubt; inactive = no such curve, though single readings can be large; an effect the other way counts as inactive or inconclusive.
What was measured:
[1] = biological target: DNA polymerase eta (Homo sapiens) (UniProt Q9Y253); assay: qHTS for Inhibitors of Polymerase Eta: Confirmatory Assay for Cherry-picked Compounds (AID 720502); details: Pol eta primer extension, TAMRA/BHQ fluorescence, 10 min; also: potency is read from the fitted curve at half-maximal effect
Sequence of DNA polymerase eta (Homo sapiens) (Q9Y253 whole entry, looked up): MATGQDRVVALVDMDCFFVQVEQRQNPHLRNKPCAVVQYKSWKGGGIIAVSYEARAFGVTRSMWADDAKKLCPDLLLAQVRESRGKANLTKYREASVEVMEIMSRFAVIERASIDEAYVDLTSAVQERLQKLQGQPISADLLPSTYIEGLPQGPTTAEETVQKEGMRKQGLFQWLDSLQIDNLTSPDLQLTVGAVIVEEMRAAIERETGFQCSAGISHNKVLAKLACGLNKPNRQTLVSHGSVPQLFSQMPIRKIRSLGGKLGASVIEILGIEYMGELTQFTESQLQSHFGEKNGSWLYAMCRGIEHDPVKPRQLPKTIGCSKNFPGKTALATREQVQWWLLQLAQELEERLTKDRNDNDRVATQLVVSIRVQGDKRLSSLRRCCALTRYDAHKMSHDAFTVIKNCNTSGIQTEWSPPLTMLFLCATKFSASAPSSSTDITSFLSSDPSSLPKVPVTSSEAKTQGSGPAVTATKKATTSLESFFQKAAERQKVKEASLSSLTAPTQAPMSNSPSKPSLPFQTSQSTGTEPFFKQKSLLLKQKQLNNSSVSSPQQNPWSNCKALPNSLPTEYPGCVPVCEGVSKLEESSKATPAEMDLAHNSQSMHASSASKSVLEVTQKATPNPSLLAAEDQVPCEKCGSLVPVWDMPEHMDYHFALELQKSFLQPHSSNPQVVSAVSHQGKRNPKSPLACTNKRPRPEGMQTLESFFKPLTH
How it was run: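 Readout: TAMRA dequenching, ex 525/em 598 nm, read at 0 and 10 min. Enzyme: 10 nM human Pol eta, preincubated with compound 15 min RT. Substrate: 50 nM final annealed primer/reporter/template duplex.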

[2] = biological target: DNA polymerase kappa (Homo sapiens) (UniProt Q9UBT6); assay: qHTS for Inhibitors of Polymerase Kappa: Confirmatory Assay for Cherry-picked Compounds (AID 720501); details: purified Pol-kappa, fluorescent strand-displacement substrate; also: potency is read from the fitted curve at half-maximal effect
Sequence of DNA polymerase kappa (Homo sapiens) (Q9UBT6 whole entry, looked up): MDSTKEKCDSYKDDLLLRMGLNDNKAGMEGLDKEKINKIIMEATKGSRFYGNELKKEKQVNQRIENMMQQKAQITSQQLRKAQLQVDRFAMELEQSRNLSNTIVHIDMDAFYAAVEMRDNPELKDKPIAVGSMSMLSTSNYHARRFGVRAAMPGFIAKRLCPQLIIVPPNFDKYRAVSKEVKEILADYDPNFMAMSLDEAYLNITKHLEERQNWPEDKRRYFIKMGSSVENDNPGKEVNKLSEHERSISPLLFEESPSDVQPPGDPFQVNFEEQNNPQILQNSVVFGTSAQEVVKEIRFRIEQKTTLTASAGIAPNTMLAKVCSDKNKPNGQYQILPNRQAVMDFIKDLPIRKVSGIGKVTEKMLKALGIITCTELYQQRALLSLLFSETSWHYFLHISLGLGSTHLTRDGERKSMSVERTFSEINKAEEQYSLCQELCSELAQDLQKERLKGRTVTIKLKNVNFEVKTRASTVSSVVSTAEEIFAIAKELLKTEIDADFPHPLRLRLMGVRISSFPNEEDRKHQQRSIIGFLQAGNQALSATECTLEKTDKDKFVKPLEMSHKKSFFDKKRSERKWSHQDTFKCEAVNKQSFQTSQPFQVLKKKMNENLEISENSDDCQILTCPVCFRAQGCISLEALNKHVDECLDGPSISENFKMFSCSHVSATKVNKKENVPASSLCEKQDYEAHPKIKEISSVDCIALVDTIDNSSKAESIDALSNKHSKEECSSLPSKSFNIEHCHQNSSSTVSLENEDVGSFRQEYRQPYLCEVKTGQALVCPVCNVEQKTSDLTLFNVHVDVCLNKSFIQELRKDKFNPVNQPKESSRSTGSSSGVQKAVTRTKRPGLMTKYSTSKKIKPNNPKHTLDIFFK
How it was run: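 Strand-displacement fluorescence read-out: TAMRA reporter released from a BHQ-2-quenched template, measured at 525/598 nm over a 10 min kinetic window. Substrate was 50 nM final; enzyme was 10 nM Pol-kappa, preincubated 15 min at room temperature with compound.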

[3] = biological target: Bifunctional 3'-5' exonuclease/ATP-dependent helicase WRN (Homo sapiens) (UniProt Q14191); assay: qHTS for Inhibitors of WRN Helicase: Confirmatory Assay for Cherry-picked Compounds. (AID 720497); details: WRN helicase DNA unwinding, fluorescence kinetic; series mostly up to 57.1 µM; also: nearly all actives have a fitted effect of over 65% in size; also: potency is read from the fitted curve at half-maximal effect
How it was run: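 Compound and 20 nM WRN incubated 15 min, RT. Forked duplex (100 nM) plus ATP (2 mM) added. Fluorescence monitored kinetically and normalized to controls.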

[4] = biological target: RecQ-like DNA helicase BLM (Homo sapiens) (UniProt P54132); assay: qHTS for Inhibitors of WRN Helicase: BLM Helicase Counterscreen for WRN Inhibitors (AID 720503); details: Recombinant BLM helicase DNA unwinding, red fluorescence; series mostly up to 57.1 µM; also: nearly all actives have a fitted effect of over 60% in size
Sequence of RecQ-like DNA helicase BLM (Homo sapiens) (P54132 whole entry, looked up): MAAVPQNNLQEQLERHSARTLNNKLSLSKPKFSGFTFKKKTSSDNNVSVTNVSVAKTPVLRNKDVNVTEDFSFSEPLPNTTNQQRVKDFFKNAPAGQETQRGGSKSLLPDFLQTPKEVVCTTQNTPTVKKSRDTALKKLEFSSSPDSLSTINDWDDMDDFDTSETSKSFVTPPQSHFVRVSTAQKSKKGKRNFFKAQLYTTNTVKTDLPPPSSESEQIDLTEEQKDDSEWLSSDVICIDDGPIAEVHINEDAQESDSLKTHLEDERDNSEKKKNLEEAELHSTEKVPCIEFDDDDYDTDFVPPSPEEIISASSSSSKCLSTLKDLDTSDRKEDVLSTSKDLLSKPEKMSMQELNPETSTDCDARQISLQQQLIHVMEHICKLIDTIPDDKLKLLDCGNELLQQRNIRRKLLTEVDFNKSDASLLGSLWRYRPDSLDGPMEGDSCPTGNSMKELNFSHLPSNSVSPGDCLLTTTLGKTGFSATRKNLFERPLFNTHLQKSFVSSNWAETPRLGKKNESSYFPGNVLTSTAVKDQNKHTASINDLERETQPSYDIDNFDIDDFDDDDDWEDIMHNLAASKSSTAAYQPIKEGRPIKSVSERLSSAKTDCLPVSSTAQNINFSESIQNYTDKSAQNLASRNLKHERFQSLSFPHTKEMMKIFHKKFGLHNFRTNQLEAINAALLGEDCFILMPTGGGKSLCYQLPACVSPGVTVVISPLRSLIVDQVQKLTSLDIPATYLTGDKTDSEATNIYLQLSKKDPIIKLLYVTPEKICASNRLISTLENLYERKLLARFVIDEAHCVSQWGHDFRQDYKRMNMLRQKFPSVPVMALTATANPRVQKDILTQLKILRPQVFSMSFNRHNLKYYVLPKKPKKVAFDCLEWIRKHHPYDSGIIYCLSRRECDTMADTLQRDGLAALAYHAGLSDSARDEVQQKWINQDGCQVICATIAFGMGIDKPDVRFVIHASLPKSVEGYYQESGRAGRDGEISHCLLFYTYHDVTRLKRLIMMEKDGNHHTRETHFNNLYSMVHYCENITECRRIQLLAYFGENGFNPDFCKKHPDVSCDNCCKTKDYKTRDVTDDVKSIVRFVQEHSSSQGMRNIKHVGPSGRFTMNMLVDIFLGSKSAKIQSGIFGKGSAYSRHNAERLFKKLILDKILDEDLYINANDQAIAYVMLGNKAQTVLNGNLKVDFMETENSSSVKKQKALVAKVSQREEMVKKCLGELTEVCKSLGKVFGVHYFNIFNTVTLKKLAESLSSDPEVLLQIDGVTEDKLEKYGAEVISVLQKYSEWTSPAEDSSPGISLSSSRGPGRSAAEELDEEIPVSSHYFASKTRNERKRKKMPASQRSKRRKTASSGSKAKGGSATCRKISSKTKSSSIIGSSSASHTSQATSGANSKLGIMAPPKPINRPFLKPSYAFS
How it was run: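 BLM at 1 nM was preincubated with compound for 15 min at room temperature in 25 mM Tris-HCl pH 8.0, 50 mM NaCl, 2 mM MgCl2, 1 mM DTT and 0.01% Tween-20. Unwinding was started with 100 nM DNA and 2 mM ATP (final). Fluorescence (ex 525/em 598 nm) was read twice, 15 min apart, and normalized to enzyme-free and DMSO controls.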

[5] = biological target: DNA polymerase iota (Homo sapiens) (UniProt Q9UNA4); assay: qHTS for Inhibitors of Polymerase Iota: Confirmatory Assay for Cherry-picked Compounds (AID 720496); details: Pol iota primer extension, TAMRA/BHQ fluorescence; also: potency is read from the fitted curve at half-maximal effect
Sequence of DNA polymerase iota (Homo sapiens) (Q9UNA4 whole entry, looked up): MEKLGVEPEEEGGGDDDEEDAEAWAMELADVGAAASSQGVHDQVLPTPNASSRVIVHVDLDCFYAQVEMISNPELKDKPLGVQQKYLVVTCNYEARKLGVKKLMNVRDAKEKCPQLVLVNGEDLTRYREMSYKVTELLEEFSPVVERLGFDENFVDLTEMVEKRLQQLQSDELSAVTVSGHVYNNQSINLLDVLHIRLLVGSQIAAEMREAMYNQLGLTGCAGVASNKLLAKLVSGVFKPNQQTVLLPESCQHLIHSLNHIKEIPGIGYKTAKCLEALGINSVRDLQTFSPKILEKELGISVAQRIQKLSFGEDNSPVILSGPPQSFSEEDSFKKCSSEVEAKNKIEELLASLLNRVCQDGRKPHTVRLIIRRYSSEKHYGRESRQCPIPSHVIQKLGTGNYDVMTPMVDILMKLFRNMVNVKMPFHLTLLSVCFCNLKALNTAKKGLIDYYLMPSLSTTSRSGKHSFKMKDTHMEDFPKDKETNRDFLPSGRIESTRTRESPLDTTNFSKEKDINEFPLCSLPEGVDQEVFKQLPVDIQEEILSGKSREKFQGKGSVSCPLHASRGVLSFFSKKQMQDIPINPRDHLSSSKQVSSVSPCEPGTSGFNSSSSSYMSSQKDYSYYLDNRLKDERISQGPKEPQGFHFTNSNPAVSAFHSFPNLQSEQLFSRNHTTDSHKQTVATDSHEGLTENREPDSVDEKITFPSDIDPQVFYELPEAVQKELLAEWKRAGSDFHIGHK
How it was run: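 Enzyme (10 nM Pol iota) and compound sit together for 15 min at room temperature. Adding annealed primer/TAMRA-reporter/BHQ-2-template substrate, 50 nM final, starts the reaction, which is followed by fluorescence over 10 min.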

Structure (SMILES): Cc1ccc(NC(=O)c2cc(-c3ccc(C)o3)nc3ccccc23)nc1
- Potency [1]: 75.7 µM (active)

Structure (SMILES): CCc1nc2cccnc2n1-c1ccc(C(=O)O)cc1
- Potency [2]: 18.9 µM (active)
- Potency [1]: 10.7 µM (active)

Structure (SMILES): O=C1Nc2ccc([N+](=O)[O-])cc2C1=Nc1cccc(CO)c1
- Potency [1]: 75.7 µM (active)

Structure (SMILES): CN(C)c1nc(Nc2ccc(Cl)c(Cl)c2)nc(N(C)C)n1
- Potency [3]: inactive
- Potency [4]: inactive

Structure (SMILES): Cc1ccc2cc(/C=N/Nc3ccc(C(=O)O)cc3)c(Cl)nc2c1
- Potency [2]: 26.7 µM (active)
- Potency [1]: 30.1 µM (active)

Structure (SMILES): Cc1ccc(-c2nn(-c3ccccc3)cc2/C=C2\SC(=S)N(CCCCCC(=O)O)C2=O)o1
- Potency [5]: 29.9 µM (active)
- Potency [2]: 33.6 µM (active)
- Potency [1]: 75.7 µM (active)

Structure (SMILES): CCN(CC)CCOc1ccc2c(c1)C(=NNC(=O)c1ccccn1)c1cc(OCCN(CC)CC)ccc1-2
- Potency [3]: 13.6 µM (active)
- Potency [4]: inactive

Structure (SMILES): C=CC1=C(C(=O)O)N2C(=O)[C@@H](NC(=O)/C(=N/OCC(=O)O)c3csc(N)n3)[C@H]2SC1
- Potency [5]: 2.67 µM (active)
- Potency [1]: 3.38 µM (active)

Structure (SMILES): CCCN1CCN(C(=O)Cn2ncc3ccccc32)CC1
- Potency [1]: 75.7 µM (active)

Structure (SMILES): COc1ccccc1C(=O)N/C(=C/c1ccco1)C(=O)Nc1ccc(C(=O)O)cc1
- Potency [2]: 15 µM (active)
- Potency [1]: 53.6 µM (active)

Structure (SMILES): O=C(COC(=O)CCC(=O)c1cccs1)NCc1ccco1
- Potency [5]: 23.8 µM (active)
- Potency [1]: 75.7 µM (active)

Structure (SMILES): O=C(O)c1ccc(NS(=O)(=O)c2ccc3c(c2)C(=O)c2cc(S(=O)(=O)Nc4ccc(C(=O)O)cc4)ccc2-3)cc1
- Potency [2]: 16.8 µM (active)
